Results on 63 compounds are retold here after PubChem BioAssay AID1259421 (Broad Institute, 2018).

SMILES strings stand for the structures. “And” between values parts separate entries of the source, which are not always exact repeats. Equal values may be shown once. The whole screen tested about 6,400 compounds, of which about 610 (9.5%) were called active. No stated cut-off is given here; in the data, active means activity change below about -70%; inconclusive means no clear call, values can overlap the other calls; inactive means above that. Only a selection was taken, and actives are over-represented in it overall. Some compounds were tested as several samples or in several runs, with calls that do not always agree.

A short description of this experiment: Toxoplasma gondii ME49Luc growth in HeLa cells, luciferase, no IFN-y, primary screen (AID 1259421). As to conditions: T. gondii ME49Luc in HeLa, 72 h, stronger effect = lower value, concentration not given here.
Consider `COc1ccc(-c2cc(=O)c3c(OC)c(OC)c(OC)cc3o2)cc1OC`, for which the activity change, negative = inhibition was -3.44% (inactive).

For the compound `Cc1cc(OCc2nnc(SC3CCCC3)n2-c2cccnc2)ccc1-c1ccc(S(C)(=O)=O)cc1`, the activity change, negative = inhibition was -79.2% (active).

Turning to `CC(=O)c1ccc2c(c1)N(CCCN1CCN(CCO)CC1)c1ccccc1S2`, the activity change, negative = inhibition is 15.8% (inactive).

As for `COc1ccc(-c2ccc3ncc4c(c3c2)n(-c2ccc(N3CCNCC3)c(C(F)(F)F)c2)c(=O)n4C)cn1`, the activity change, negative = inhibition is -88.5% (active).

Consider `O=C1Nc2cc(Cl)ccc2Oc2ccccc21`, for which the activity change, negative = inhibition is 13.7% (inactive).

For the compound `CNC(=O)c1cnn(-c2nc(N)c3ncn([C@@H]4O[C@H](CO)C(O)C4O)c3n2)c1` (stereo partly drawn), the activity change, negative = inhibition was 7.49% (inactive).

As for `Nc1ncnc2c1ncn2CCOCP(=O)(O)O`, the activity change, negative = inhibition was 5.36% (inactive).

Regarding `Nc1[nH]nc2nnc(-c3c(-c4ccccc4)nn4ccccc34)cc12`, the activity change, negative = inhibition was -19.2% (inactive).

As to `CCC(C)[C@H]1O[C@]2(CC[C@@H]1C)C[C@@H]1C[C@@H](C/C=C(\C)[C@@H](OC3C[C@H](OC)C(O[C@H]4C[C@H](OC)[C@@H](O)[C@H](C)O4)[C@H](C)O3)[C@@H](C)/C=C/C=C3\CO[C@@H]4[C@H](O)C(C)=C[C@@H](C(=O)O1)[C@]34O)O2` (stereo partly drawn), the activity change, negative = inhibition is -67.1% (inactive).

Turning to `O=C(O)CN1CCN(CC(=O)O)CCN(CC(=O)O)CCN(CC(=O)O)CC1`, the activity change, negative = inhibition was 0.0247% (inactive).

On to `Cc1onc(-c2ccccc2)c1C(=O)NC1C(=O)N2[C@@H]1SC(C)(C)[C@@H]2C(=O)O` (stereo partly drawn), for which the activity change, negative = inhibition is 8.03% (inactive).

Consider `CC1(C)O[C@@H]2CC3C4C[C@H](F)C5=CC(=O)CC[C@]5(C)C4[C@@H](O)C[C@]3(C)[C@]2(C(=O)CO)O1` (stereo partly drawn), for which the activity change, negative = inhibition was -1.03% (inactive) and -3% (inactive).

Take `Nc1c(S(=O)(=O)O)cc(Nc2cccc3ccccc23)c2c1C(=O)c1ccccc1C2=O`: the activity change, negative = inhibition was 5.63% (inactive).

On to `CN1CCN(CCC=C2c3ccccc3Sc3ccc(S(=O)(=O)N(C)C)cc32)CC1`, for which the activity change, negative = inhibition is 25.4% (inactive) and 73.8% (inactive).

As for `OC[C@H]1NC[C@@H](O)[C@@H](O)[C@@H]1O`, the activity change, negative = inhibition was 13.1% (inactive).

Turning to `O=C(O)c1ccccc1O`, the activity change, negative = inhibition is 10.4% (inactive) and 3.39% (inactive).

Take `CC(=O)O[C@@H]1c2c(ccc3ccc(=O)oc23)OC(C)(C)[C@@H]1OC(=O)CC(C)C`: the activity change, negative = inhibition is -2.35% (inactive).

Take `CCN(Cc1ccccc1)C(=O)Cn1c(=O)n(C)c2cnc(-c3ccccc3)nc21`: the activity change, negative = inhibition is 9.96% (inactive).

Turning to `CCCC1OC2CC3C4CCC5=CC(=O)C=CC5(C)C4C(O)CC3(C)C2(C(=O)CO)O1` (stereo not drawn), the activity change, negative = inhibition is -4.58% (inactive).

On to `CO[C@H]1/C=C\C=C(/C)C(=O)NC2=CC(=O)C(NCCN(C)C)=C(C[C@@H](C)C[C@H](OC)[C@H](O)[C@@H](C)/C=C(\C)[C@@H]1OC(N)=O)C2=O`, for which the activity change, negative = inhibition was -69.9% (inactive) and -80.4% (active).

As for `CCN(CC)CCOc1ccc(Cc2ccccc2)cc1`, the activity change, negative = inhibition was 5.6% (inactive) and 13.5% (inactive).

As for `COc1ccc(CNc2nc(N3CCC[C@H]3CO)ncc2C(=O)NCc2ncccn2)cc1Cl`, the activity change, negative = inhibition was -6.59% (inactive).

Consider `N[C@@H]1c2cccnc2[C@H](OC(=O)N2CCC(n3c(=O)[nH]c4ncccc43)CC2)CC[C@H]1c1cccc(F)c1F`, for which the activity change, negative = inhibition is -1.69% (inactive).

As for `Cc1nnc(C(C)C)n1C1CC2CCC(C1)N2CC[C@H](NC(=O)C1CCC(F)(F)CC1)c1ccccc1` (stereo partly drawn), the activity change, negative = inhibition is 10.7% (inactive) and 30.6% (inactive).

Consider `CCCS(=O)(=O)Nc1ccc(F)c(C(=O)c2c[nH]c3ncc(Cl)cc23)c1F`, for which the activity change, negative = inhibition was -26.4% (inactive).

Take `O=c1[nH]c2cc(Cl)c(Cl)c([N+](=O)[O-])c2[nH]c1=O`: the activity change, negative = inhibition is 7.55% (inactive).

In the case of `COC(=O)N(C)c1c(N)nc(-c2nn(Cc3ccccc3F)c3ncccc23)nc1N`, the activity change, negative = inhibition is 2.65% (inactive).

Regarding `O=S(=O)(c1ccccc1)c1cnc2c(N3CCNCC3)cccc2c1`, the activity change, negative = inhibition is 8.53% (inactive).

Regarding `COc1ccc2c(c1)OCC(Cc1ccc(O)c(OC)c1)C2=O` (stereo not drawn), the activity change, negative = inhibition is -0.0941% (inactive).

`Cc1[nH]c(C)c(Cl)c(=O)c1Cl`: the activity change, negative = inhibition is -1.17% (inactive) and -3.71% (inactive).

As to `CC(=O)c1ccc2c(c1)[C@@H]1C=CC[C@@H]1[C@H](c1cc3c(cc1Br)OCO3)N2`, the activity change, negative = inhibition is -79.7% (active).

`CNC(=O)c1c(F)cccc1Nc1nc(Nc2cc3c(cc2OC)CCN3C(=O)CN(C)C)nc2[nH]ccc12`: the activity change, negative = inhibition is -10.7% (inactive).

Consider `CC(C)Cc1ccc([C@@H](C)C(=O)NS(C)(=O)=O)cc1`, for which the activity change, negative = inhibition was 0.904% (inactive).

Turning to `C[C@@H]1COC(Nc2ccc3ncnc(Nc4ccc(OCc5nccs5)c(Cl)c4)c3c2)=N1`, the activity change, negative = inhibition is -65.9% (inactive).

With `COc1cc(OC)c2c(c1)OC(c1ccccc1)CC2=O` (stereo not drawn), the activity change, negative = inhibition is 34.9% (inactive).

Take `Cc1occc(=O)c1O`: the activity change, negative = inhibition was -2.72% (inactive).

Turning to `CCN(CC)CCNC(=O)c1ccc(NC(C)=O)cc1`, the activity change, negative = inhibition is 6.42% (inactive) and 2.78% (inactive).

In the case of `CC(/C=C/C(=O)NO)=C\[C@@H](C)C(=O)c1ccc(N(C)C)cc1`, the activity change, negative = inhibition is -69.6% (inactive).

Consider `N#CC(Cc1ccc(O)cc1)c1ccc(O)cc1` (stereo not drawn), for which the activity change, negative = inhibition is 6.16% (inactive) and 5.25% (inactive).

On to `COc1ccc2c(c1)CCC1C2CC[C@@]2(C)C1CC[C@@H]2O` (stereo partly drawn), for which the activity change, negative = inhibition is -9.49% (inactive).

For the compound `Cc1ccc(F)c(NC(=O)Nc2ccc(-c3cccc4[nH]nc(N)c34)cc2)c1`, the activity change, negative = inhibition is -78.3% (active).

On to `CS(=O)(=O)N1CCN(Cc2cc3nc(-c4cccc5[nH]ncc45)nc(N4CCOCC4)c3s2)CC1`, for which the activity change, negative = inhibition is -19.3% (inactive).

With `CC(=O)S[C@@H]1CC2=CC(=O)CC[C@]2(C)[C@H]2CC[C@@]3(C)[C@@H](CC[C@@]34CCC(=O)O4)[C@H]12`, the activity change, negative = inhibition is -13.5% (inactive) and -2.91% (inactive).

On to `COc1cc(/C=C/C(=O)O[C@H]2CC[C@]34CC35CC[C@]3(C)[C@@H](C(C)CCC=C(C)C)CC[C@@]3(C)C5CCC4C2(C)C)ccc1O` (stereo partly drawn), for which the activity change, negative = inhibition is 9.65% (inactive).

`O=Nc1c(-c2c(O)[nH]c3cc(Br)ccc23)[nH]c2ccccc12`: the activity change, negative = inhibition is -87.9% (active).

`CCOc1ccc(Cc2cc([C@@H]3O[C@H](CO)[C@@H](O)[C@H](O)[C@H]3O)ccc2Cl)cc1`: the activity change, negative = inhibition is 4.88% (inactive) and 10.3% (inactive).

As for `COc1cc(/C=C(/C#N)C(N)=O)cc(CSc2nc3ccccc3s2)c1O`, the activity change, negative = inhibition was 0.785% (inactive).

Regarding `NCCCCN(Cc1nc2ccccc2[nH]1)[C@H]1CCCc2cccnc21`, the activity change, negative = inhibition is 25.8% (inactive).

For `C=C1/C(=C\C=C2/CCC[C@]3(C)[C@@H]([C@H](C)CCCC(C)(C)O)CC[C@@H]23)C[C@@H](O)C[C@@H]1O`, the activity change, negative = inhibition is -69.8% (inactive) and 11.1% (inactive).

Regarding `O=C(CC(c1ccccc1)c1ccccc1)N1CCN(C(c2ccccc2)c2ccccc2)CC1`, the activity change, negative = inhibition is 61.6% (inactive).

In the case of `CN1CC(C(=O)NC2(C)OC3(O)C4CCCN4C(=O)C(Cc4ccccc4)N3C2=O)CC2c3cccc4[nH]cc(c34)CC21` (stereo not drawn), the activity change, negative = inhibition is -10.4% (inactive).

For `Nc1nc2c(cnn2CCc2ccccc2)c2nc(-c3ccco3)nn12`, the activity change, negative = inhibition is 16.9% (inactive) and 59.6% (inactive).

Consider `CC1(C)[C@@H](O[C@H]2O[C@H](C(=O)O)[C@@H](O)[C@H](O)[C@@H]2O[C@@H]2O[C@H](C(=O)O)[C@@H](O)[C@H](O)[C@H]2O)CC[C@@]2(C)[C@H]3C(=O)C=C4[C@@H]5C[C@@](C)(C(=O)O)CC[C@]5(C)CC[C@@]4(C)[C@]3(C)CC[C@@H]12`, for which the activity change, negative = inhibition was 5.63% (inactive).

With `CC1CCC(NC(=O)N(CCCl)[NH2+][O-])CC1` (stereo not drawn), the activity change, negative = inhibition was 75.3% (inactive).

On to `C=CCn1c(=O)c2cnc(Nc3ccc(N4CCN(C)CC4)cc3)nc2n1-c1cccc(C(C)(C)O)n1`, for which the activity change, negative = inhibition was -82.2% (active).

For `CN(C)/N=N/c1nc[nH]c1C(N)=O`, the activity change, negative = inhibition is -84.8% (active) and -88.3% (active) and -94.9% (active).

Regarding `Cc1cccc(C)c1NC(=O)/N=C1/CCCN1C`, the activity change, negative = inhibition was 6.63% (inactive).

On to `C[C@H]1O[C@@H](n2cc(F)c(=O)[nH]c2=O)[C@H](O)[C@@H]1O`, for which the activity change, negative = inhibition is -95% (active).

On to `Cc1csc(-c2nnc(Nc3ccc(Oc4ncccc4-c4ccnc(N)n4)cc3)c3ccccc23)c1`, for which the activity change, negative = inhibition was -85.1% (active).

For `CCOC(=O)C1=CC2(CC)CCCN3CCc4c(n1c1ccccc41)C32` (stereo not drawn), the activity change, negative = inhibition is 23.3% (inactive).

As for `COc1cc(O)cc([C@@H]2CC(=O)c3c(O)cc(O[C@@H]4O[C@H](CO)[C@@H](O)[C@H](O)[C@H]4O[C@@H]4O[C@@H](C)[C@H](O)[C@@H](O)[C@H]4O)cc3O2)c1`, the activity change, negative = inhibition is 4.15% (inactive).

Regarding `Cc1ccccc1-c1cc(N2CCN(C)CC2)ncc1N(C)C(=O)C(C)(C)c1cc(C(F)(F)F)cc(C(F)(F)F)c1`, the activity change, negative = inhibition was -80.1% (active).

For the compound `CCCN(CCC)C(=O)C(CCC(=O)O)NC(=O)c1ccccc1` (stereo not drawn), the activity change, negative = inhibition is -0.127% (inactive) and 11.8% (inactive).
